Drawing on ChEMBL document CHEMBL1157539, “Thousands of chemical starting points for antimalarial lead identification” (Nature, 2010), this text covers Inhibition for 39 compounds.

The test system of the experiment is Plasmodium falciparum. The experiment in a line: GSK_TCMDC: Inhibition of Plasmodium falciparum 3D7 in whole red blood cells, using parasite LDH activity as an index of growth. Test compounds present at 2uM. Type of experiment: functional.
Turning to `Cc1ccc(C(=O)Nc2ccc(Nc3ccnc4cc(-c5ccncc5)ccc34)cc2O)cc1`, the Inhibition (in general, the share of the control response that was lost under treatment) was 97%.

In turn, `Cc1cccc2c(/C=C/C(=O)NC3CCC(CCN4CCc5ccc(C#N)cc5CC4)CC3)c[nH]c12.Cl` (centres undefined) returned an Inhibition of 91%.

In the case of `CN(C)CCNCc1ccc(-c2cccc(-c3nc4ccccc4[nH]3)c2)cc1.O=C(O)C(F)(F)F`, the Inhibition is on record as 100%.

In turn, `CN(C)CCCOc1ccc(CCCCc2ccc(Cl)cc2C(=O)c2ccccc2)cc1.O=C(O)C(=O)O` showed an Inhibition of 92%.

With `O=C(Cn1c(CCc2cccc(F)c2F)cc(=O)c2ccccc21)N(Cc1ccc(-c2ccc(C(F)(F)F)cc2)cc1)C1CCN(CCN2CCOCC2)CC1.O=C(O)C(O)C(O)C(=O)O`, the Inhibition came out at 100%.

Compound `Cl.N=C(N)NN=Cc1c2ccccc2c(Cl)c2c(Cl)cccc12` registered an Inhibition of 91%.

The compound `COc1ccc(NC(=O)NC2CCN(c3ccnc4cc(Cl)ccc34)CC2)cc1.O=C(O)C(F)(F)F` returned an Inhibition of 83%.

In the case of `C=CCOC(=O)N1CCC(CNCc2ccc(-c3cccc(-c4nc5cc(F)ccc5[nH]4)c3)cc2)C1.O=C(O)C(F)(F)F` (centres undefined), the Inhibition was 100%.

Turning to `COc1cc(NC(=O)/C=C/c2ccccc2OC(F)(F)F)cc(OCCN2CCCCC2)c1.O=C(O)C(=O)O`, the Inhibition was 96%.

`COC(=O)[C@@H](NC(=O)[C@@H](Nc1ccc(C#N)c2ccccc12)C(C)(C)C)c1ccc(O)cc1` registered an Inhibition of 100%.

For the compound `CN(C)CCN(C)C(=O)c1cc(-c2ccncc2)c(-c2ccc(Cl)c(O)c2)o1.Cl`, the Inhibition was determined as 97%.

`CCC(NC(=O)c1ccccc1NC(=O)c1ccc(C)cc1)C(=O)OC` (centres undefined) displayed an Inhibition of 95%.

Compound `Br.C=CCN1Cc2c(O)cccc2C(c2ccc(O)c(O)c2)C1` (centres undefined) returned an Inhibition of 97%.

The compound `Oc1ccc(-c2nc(-c3ccc4oc5ccc(-c6[nH]c(-c7ccc(O)cc7)nc6-c6ccccc6)cc5c4c3)c(-c3ccccc3)[nH]2)cc1` returned an Inhibition of 84%.

Turning to `COc1ccc(-c2ccc(NC(=O)c3cccc(F)c3)cc2)cc1CN1CCCN(C)CC1.O=C(O)C(F)(F)F`, the Inhibition is on record as 100%.

`COc1cccc(-c2cccc(-c3ccc(NC(=O)c4ccc([N+](=O)[O-])o4)cc3)n2)c1` gave an Inhibition of 97%.

For `FC(F)(F)c1ccc(-c2ccc(CNC3CCN(CCN4CCOCC4)CC3)cc2)cc1`, the Inhibition stood at 100%.

For `N#Cc1ccc(CNCCCCCCCNCc2ccc(-c3ccccc3)cc2)cc1`, the Inhibition came out at 87%.

In turn, `O=C(Nc1cccc(-c2cccc(-c3nc4cc(C(F)(F)F)ccc4[nH]3)c2)c1)c1ccoc1` yielded an Inhibition of 99%.

In turn, `CN(C)CCOc1ccc(-c2cc(-c3ccc(Cl)c(O)c3)c(-c3ccncc3)[nH]2)cc1.Cl` gave an Inhibition of 98%.

As for `Clc1ccc(-c2cc(-c3csc(NCCN4CCOCC4)n3)on2)c(Cl)c1`, the Inhibition was found to be 97%.

With `Cc1cc(-c2cccc(CNCc3ccc(F)cc3)c2)ccc1S(=O)(=O)NCCN1CCCC1.O=C(O)C(F)(F)F`, the Inhibition came to 100%.

On to `O=C(Nc1ccc(Br)cc1)c1cc(Br)ccc1NS(=O)(=O)c1cc(C(F)(F)F)cc(C(F)(F)F)c1`, for which the Inhibition came out at 85%.

In turn, `CN(C)CCC1CCCc2ccc(NC(=O)Nc3cccc(Cl)c3Cl)cc21.Cl` (centres undefined) returned an Inhibition of 93%.

Regarding `CN1CCN(CCc2ccc3nc(-c4csc(Cc5cc(Cl)ccc5OCc5ccccc5)n4)[nH]c3c2)CC1`, the Inhibition worked out at 100%.

In turn, `COc1cc2c(cc1NS(=O)(=O)c1ccc(OCc3ccc(Br)cc3)cc1)CCN(C1CCC1)CC2.Cl` yielded an Inhibition of 94%.

In turn, `O=C(/C=C/c1ccc(Cl)c(Cl)c1)NCC[C@@H]1C[C@H]1CCN1CCC(c2c[nH]c3ccccc23)CC1` registered an Inhibition of 96%.

For `Cc1cccc2nc(-c3ccc(-c4cccc(CNCc5ccccc5)c4)cc3)[nH]c12.O=C(O)C(F)(F)F`, the Inhibition was 100%.

For the compound `Br.CC1(C)NC(N)=NC(=N)N1OCCOc1ccc(Cc2ccccc2)cc1`, the Inhibition turned out to be 94%.

Turning to `O=C(/C=C/c1ccc(Cl)c(Cl)c1)N1CCC(CCCN2CCC(c3c[nH]c4ccc(O)cc34)CC2)CC1`, the Inhibition worked out at 100%.

`O=C(O)C(F)(F)F.c1cc(CN2CCC(CCN3CCCCC3)CC2)cc(-c2csc(-c3nc4ccccc4[nH]3)c2)c1` displayed an Inhibition of 99%.

The compound `O=C(O)C(F)(F)F.O=S(=O)(NC1CCN(c2ccnc3cc(Cl)ccc23)C1)c1ccc(F)cc1` (centres undefined) registered an Inhibition of 98%.

For `Br.Clc1ccc(-c2nc(-c3ccncc3)c[nH]2)cc1Cl`, the Inhibition is listed as 96%.

Turning to `Cc1ccc(Nc2nc(-c3ccccn3)cs2)nc1`, the Inhibition is given as 94%.

`CCOc1cc(CC)ccc1C1CCN(CCCCNC(=O)c2ccc(NC(=O)c3ccc(Cl)cc3)cc2)CC1.Cl` gave an Inhibition of 100%.

`Cc1c(-c2cccc(C(C)(C)NCCCN3CCCCC3)c2)cnc(N)c1C.Cl`: the Inhibition is listed as 95%.

In turn, `CC[C@H](NC(=O)c1c(CCCN2CCN(c3ccccc3)CC2)c(-c2ccccc2)nc2cc(O)ccc12)c1ccccc1` gave an Inhibition of 96%.

`O=C(Nc1cccc(-c2cccc(-c3nc4cc(F)ccc4[nH]3)c2)c1)Nc1ccc(F)c(F)c1F` returned an Inhibition of 100%.

`CS(=O)(=O)N1CC2(CCN(CCC(NC(=O)NCc3ccc(Cl)c(Cl)c3)c3ccc(Cl)c(Cl)c3)CC2)c2ccccc21` (centres undefined) showed an Inhibition of 89%.
